# According to PubChem BioAssay:
# Test: reversal of MRP1-mediated doxorubicin resistance, pilot screen, H69AR cells, doxorubicin co-treatment (AID 601)
# Settings: H69AR cells, CellTiter-Glo, 72 h; compound alone cytotoxicity; at 10 µM
row,Structure (SMILES),viability
1,COC(=O)CCn1nnc(-c2ccc(C)cc2)n1,94.1%
2,COC(=O)CCC(=O)CN,88.6%
3,O=C(Nc1ccc(N2CCCC2)cc1)c1cccc(F)c1,25.8%
4,Cc1nc(-c2coc3cc(OCC(=O)O)ccc3c2=O)cs1,90.5%
5,CCN1CCc2c(C#N)c(N3CCCCC3)nc(NCc3ccccc3)c2C1,16.3%
6,Cc1ccc(S(=O)(=O)N2CCCN(S(=O)(=O)C3CCS(=O)(=O)C3)CC2)cc1 (stereo not given),99.1%
7,COc1nc(NCCc2ccc(OC)c(OC)c2)nc(NC(C)(C)CO)n1,95.5%
8,O=C(O)c1cc(-c2ccccc2)nc2ccccc12,76.7%
9,Cc1nc2ccc(C(=O)O)cc2c2c1CC(C)S2 (stereo not given),90.8%
10,COC(=O)c1ccc(COC(=O)c2c(C)nn(Cc3ccccc3Cl)c2Cl)o1,86.2%
11,CSc1nnc(-c2cnccn2)n1Cc1ccccc1,102%
12,COCCNC(=O)C(c1ccc(C)o1)N(Cc1cccs1)C(=O)c1snc(C(N)=O)c1N (stereo not given),86.4%
13,COc1ccc(CCNC(=O)CSCc2n[nH]c(=O)[nH]2)cc1OC,88.5%
14,CCCOc1cccc(C(=O)Nc2cc(NC(=O)c3ccco3)ccc2OC)c1,85%
15,Cc1cc(S(=O)(=O)N2CCN(c3ccccc3C)CC2)ccc1F,79.5%
16,O=S(=O)(c1ccc(Br)s1)N1CCN(c2ccccc2)CC1,87.6%
17,O=C(CSCc1ccc(F)cc1)NC1CCCC1,95.8%
18,Cc1cc(NCC2CCCO2)n2c(nc3ccccc32)c1C#N (stereo not given),71%
19,Cc1nc(NC2=NCN(CCCN3CCOCC3)CN2)nc2c(C)cccc12,53.4%
20,Cc1nnc(NC(=O)CCC(=O)N2CCC(C)CC2)s1,90.8%
